From PubChem
Dicer inh: human Dicer pre-microRNA cleavage inhibition; Q9UPY3; cat-ELCCA pre-miR-21 Dicer processing, chemiluminescence; active compounds read high; z-score at 25 µM; hit rate 6% among 47,000; AID 1347074; in the data active = z-score above about 3, passing the limit was not always enough;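 note: plate controls were vehicle for no effect and no enzyme for full effect; higher signal means more uncleaved substrate so more Dicer inhibition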
Starred values were filed as active, the others as inactive. This is one part of a sample in which hits are shown more often than they occur.

SMILES	Dicer inh
FC(F)(F)c1cc(Cl)cnc1N1CCN(C(c2ccccc2)c2ccccc2)CC1	-0.43
C/C(=N\O)c1ccc(C#Cc2ccccc2)s1	-1.2
COC(=O)c1cc(OCC(F)(F)F)nc(OCC(F)(F)F)c1	-1.05
CSCCC1Oc2ccc(Cl)cc2C2CC(c3ccccc3O)=NN12 (stereo unspecified)	-1.13
COc1ccc(OCc2c(C#N)c3ccccc3n2C)cc1	0.02
CCCCC(=O)N(c1ccc2oc(=O)sc2c1)S(=O)(=O)c1ccccc1	-0.63
Cc1onc(-c2ccccc2Cl)c1NC(=O)NCCc1ccncc1	-0.43
CCN(CC)c1ccc(C2Nc3ccccc3NC3=C2C(=O)CC(C)(C)C3)cc1 (stereo unspecified)	0.38
CN1C(=O)c2ccc([N+](=O)[O-])cc2C1=O	-0.53
CN(C)Cc1c(O)ccc2c(=O)c(Oc3ccccc3Cl)c(C(F)(F)F)oc12	0.87
CCC1C2=C(CCCC2=O)NC2=C1C(=O)CCC2	0.37
CCOC(=O)c1c[nH]c2c(F)cc(F)cc2c1=O	-0.75
COCCCn1c2c(c(=O)[nH]c1=O)C(c1ccc(C)cc1)C1=C(N2)c2ccccc2C1=O (stereo unspecified)	-2.71
NC(=O)C1CCN(C(=O)N2c3ccccc3Sc3ccccc32)CC1	2.17
Cc1cc(C)c2nc(Nc3nc(C)cc(=O)[nH]3)nc(C)c2c1	1.49
CN1C(=O)COc2ccc(-c3ccnc4cc(-c5ccc(Cl)cc5)nn34)cc21	-1.68
O=C(COC(=O)c1ccccc1-c1ccccc1)c1ccccc1	2.07
COc1ccc(C2Nc3ccc(C(=O)c4ccccc4)cc3NC3=C2C(=O)CCC3)cc1OC (stereo unspecified)	1.94
CCOc1ccc(/C(O)=C2\C(=O)C(=O)N(Cc3cccnc3)C2c2ccc(Br)cc2)cc1 (stereo unspecified)	1.11
O=C1OC(Nc2ccccc2Sc2ccc(Cl)cc2[N+](=O)[O-])c2ccccc21 (stereo unspecified)	0.08
O=C(OCc1ccc(Cl)cc1)c1cnc(NNC(=O)C(F)(F)F)nc1C(F)(F)F	3.4*
COC(=O)c1c(-c2c(Cl)cccc2Cl)noc1NC(=O)NCc1cccs1	-0.32
CN(C)S(=O)(=O)N(CC(=O)Nc1ccc(F)c(F)c1)c1ccccc1	4.29*
CN(C)C(=O)c1nn(-c2ccc(Cl)cc2)c(=O)c2ccccc12	-0.67
COC(=O)c1ccc(S(=O)(=O)NCCNc2cccc(C(F)(F)F)n2)n1C	-0.1
SMILES	Dicer inh
O=C1CC(c2ccccc2)c2ccc3ccccc3c2N1 (stereo unspecified)	0.69
CC(C)(C)SC(=S)SCC(=O)c1ccc(Cl)c(Cl)c1	-2.55
CN(C)S(=O)(=O)N(CC(=O)NCCC1=CCCCC1)c1ccccc1	-1.87
COc1ccc(OC)c(CN2CCN(C3CCCCC3)CC2)c1	3.13*
S=C(NCc1cccnc1)c1ccccc1	-0.17
CCOC(=O)C1=C(C)NC2=C(C(=O)CCC2)C1c1ccc(OC(C)=O)c(OC)c1 (stereo unspecified)	12.7
Cc1sc2nc(SCC(=O)N3CCCCC3)[nH]c(=O)c2c1C	-0.76
Cc1cc(C)nc(N2CCN(c3nc(C)cc(C)n3)CC2)n1	4.16*
O=C(Cn1c2ccccc2n2nc(-c3ccco3)nc12)c1ccc(Cl)cc1	-0.7
CC(C)(CC(=O)O)CC(=O)NNc1ccc(S(N)(=O)=O)cc1	0.79
O=C(Nc1ccccc1)n1nccc1-c1ccc([N+](=O)[O-])cc1Cl	0.61
Cc1ccc(S(=O)(=O)N(C(=O)c2ccncc2)c2ccc3oc(=O)sc3c2)c(C)c1	7.67*
O=C(O)c1ccc(N2C(=O)C3CCCCC3C2=O)cc1Cl (stereo unspecified)	0.81
Cc1ccc(S(=O)(=O)Nc2cccc3cccc(Br)c23)cc1	3.13*
FC(F)(F)c1ccc(-c2csc(-c3ccc(C4SCCS4)cc3)n2)cc1	-1.21
COC(=O)c1ccc(N2C(=O)CC(N3CCN(C)CC3)C2=O)cc1 (stereo unspecified)	0.87
Cc1cccc(Cl)c1NC(=O)Nc1ccc(N2CCCCC2)cc1	0.79
N#CC1=C(SCC(N)=O)NC(=O)CC1c1ccc(F)cc1 (stereo unspecified)	0.81
O=C(Cn1c(=O)n(CC(=O)NC2CCCCC2)c2ccccc21)NC1CCCCC1	-0.65
O=S1(=O)CCC(N2COc3c(cc(Cl)c4cccnc34)C2)C1 (stereo unspecified)	-1.28
Nc1sc(-c2ccccc2)cc1-c1n[nH]c(=S)n1-c1ccc(F)cc1	-0.78
O=c1c2cc(-n3cccc3)ccc2oc2ncccc12	-8.27
Cc1ccc2c(c1)N(C(=O)NC1CCCCC1)C(C)(C)CC2C (stereo unspecified)	3.16*
O=C(O)CCSC(CC(=O)c1ccccc1)c1ccc(Cl)cc1 (stereo unspecified)	-0.27
CC(C)CCOC(=O)C1(C(=O)OCCC(C)C)CC2(COC(c3ccccc3)OC2)C1	-0.56
SMILES	Dicer inh
CC1=C(C(=O)Nc2cccc(C)n2)C(c2ccsc2)C2=C(CC(C)(C)CC2=O)N1 (stereo unspecified)	0.2
CC(=O)Nc1cccc(-n2nnc(SCC(=O)c3ccc4c(c3)OCCCO4)n2)c1	3.08*
CC(C)OC(=O)c1cccc(C(=O)OC(C)C)n1	1.66
CCOC(=O)c1cnc2cc(C(C)(C)C)[nH]n2c1=O	-0.03
Cc1nn2c3c(cnc2c1-c1ccc(F)cc1)C(=O)CC(c1ccco1)C3 (stereo unspecified)	1.04
COc1ccc(O)c(-c2cc(C(F)(F)F)nc(-c3ccccc3)n2)c1	1.17
Cc1ccc2c(c1)c(C)c(C)n2CC(O)CN1CCOCC1 (stereo unspecified)	4.57*
CCOC(=O)c1cc(C(C)(C)C)n(-c2ccc(N3CCOCC3)cc2)c1C	1.22
O=C1C2C(c3ccccc3)OC3(C(=O)c4ccccc4C3=O)C2C(=O)N1Cc1ccc(Cl)cc1 (stereo unspecified)	-0.69
Cc1cc(C)c(NC(=S)NCc2csc3ccccc23)c(C)c1	2.55
CC(Nc1ncnc2ccccc12)C(=O)O (stereo unspecified)	3.33*
Cc1ccc(CNC(=O)Nc2ccc(OCc3ccccc3)cc2)n1C	0.25
Cc1nn(C)c(N/N=C/c2c(Cl)cccc2Cl)c1[N+](=O)[O-]	2.09
COc1ccc(Cl)cc1N1CC(O)=C(c2nc3ccccc3s2)C1=N	-1.56
C=CCNc1nc(C2(C)CC3(CC(C)OC3=O)C(=O)O2)cs1 (stereo unspecified)	3.48*
CCn1c(NCc2cc(OC)ccc2OC)nc2ccccc21	2.78
NS(=O)(=O)c1cccc2cc(C(=O)O)c(O)cc12	-1.9
CC(C(=O)N/N=C/C(C)(C)C)n1nnc(-c2cc(C(F)(F)F)cc(C(F)(F)F)c2)n1 (stereo unspecified)	-0.75
Cc1ccc(S(=O)(=O)Nc2ccc(C)cc2C)cc1	1.65
COc1cc(C2Oc3c(OC)cccc3C3CC(c4cc(C)ccc4O)=NN32)ccc1O (stereo unspecified)	14*
c1ccc(CCc2nc3ccccc3[nH]2)cc1	3.21*
CC(C)C[C@H](NC(=O)[C@@H](O)[C@H](N)Cc1ccccc1)C(=O)O	-4.44
O=C(/C=C/Sc1ccc(Cl)cc1)c1cccc2ccccc12	-1.29
CSC(=NCc1ccco1)Nc1ccc(C)cc1C	4.12*
COc1cc2c(cc1OC)-c1c(C#N)c(-c3ccc4c(c3)OCO4)c(C(C)=O)n1CC2	1.83
SMILES	Dicer inh
Cc1nn(C(=O)Nc2ccccc2)c(C)c1Cc1csc2ccc(Cl)cc12	-0.73
N#Cc1c(F)ccc(NC(=O)Nc2ccc(Cl)cc2)c1F	-0.58
O=C(Nc1cccc(-c2nc3ccccc3o2)c1)c1ccc([N+](=O)[O-])o1	3.48*
O=C(COC(=O)c1cc2ccccc2cc1OC(=O)c1ccc(Cl)cc1)c1ccccc1	-0.71
CC(=O)Nc1ccc(NS(=O)(=O)c2ccc(C)cc2)cc1[N+](=O)[O-]	-0.02
CCOc1cc(CNc2ncn[nH]2)cc(Cl)c1OC	2.33
COc1ccc2ncc(-c3ccc(Cl)c(C)c3)nc2c1	-0.59
CS(=O)(=O)Nc1nc2n(n1)C(c1ccc(F)cc1)C=C(c1ccc(Cl)cc1)N2 (stereo unspecified)	2.43
